We go through 36 compounds from ChEMBL document CHEMBL3433997, “St. Jude Leishmania screening dataset” (2016).

What all share (type): functional
The target of assay [1] is Solute carrier family 2, facilitated glucose transporter member 1 (Homo sapiens) (UniProt P11166). Briefly: ST_JUDE_LEISH: Cytotoxicity at 2uM final concentration against transgenic Leishmania Mexicana promastigotes LmGLUT1 that are glucose transport deficient and complemented with the human glucose transporter GLUT1. Activity is measured by DNA content using SYBR green in vitro.

Assay [2] addresses Hexose transporter 1 (Plasmodium falciparum) (UniProt O97467). Nature of the assay: ST_JUDE_LEISH: Cytotoxicity at 2uM final concentration against transgenic Leishmania Mexicana promastigotes LmPfHT that are glucose transport deficient and complemented with the Plasmodium falciparum hexose transporter. Activity is measured by DNA content using SYBR green in vitro.
Assay [3] deals with Glucose transporter (Leishmania mexicana) (UniProt O61059). Briefly: ST_JUDE_LEISH: Cytotoxicity at 2uM final concentration against transgenic Leishmania Mexicana promastigotes LmGT2 that are glucose transport deficient and complemented with the L. Mexicana glucose transporter 2. Activity is measured by DNA content using SYBR green in vitro.

Solute carrier family 2, facilitated glucose transporter member 1 (Homo sapiens), sequence (P11166 whole entry): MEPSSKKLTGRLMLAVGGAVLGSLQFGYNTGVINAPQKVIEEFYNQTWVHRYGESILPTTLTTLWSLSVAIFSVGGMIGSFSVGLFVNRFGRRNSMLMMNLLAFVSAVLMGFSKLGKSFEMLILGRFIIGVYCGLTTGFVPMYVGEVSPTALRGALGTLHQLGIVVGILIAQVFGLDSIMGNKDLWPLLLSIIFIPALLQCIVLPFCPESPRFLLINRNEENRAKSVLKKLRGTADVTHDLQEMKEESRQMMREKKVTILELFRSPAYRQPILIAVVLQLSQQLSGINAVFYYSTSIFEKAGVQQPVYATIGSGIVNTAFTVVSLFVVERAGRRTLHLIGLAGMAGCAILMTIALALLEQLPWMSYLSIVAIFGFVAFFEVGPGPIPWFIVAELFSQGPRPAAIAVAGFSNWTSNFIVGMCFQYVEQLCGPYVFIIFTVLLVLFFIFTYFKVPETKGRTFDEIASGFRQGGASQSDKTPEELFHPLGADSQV

As to `CN1CCC(NCc2cccc(-c3ccc(S(=O)(=O)NCc4ccccc4)cc3)c2)CC1`, the inhibition (usually the relative decrease from the control value, in per cent) in assay [1] is 8.1%; in assay [2], 7.9%; in assay [3], 10.3%.

For `COc1ccc2[nH]ccc(=NN=Cc3cccnc3)c2c1`, the figures for the inhibition in assay [1], in assay [2] and in assay [3] were 1.08%, -2.41% and 1.2%, respectively.

With `Cc1cccc2nc(-c3ccc(-c4cccc(CN5CCC(C(N)=O)CC5)c4)cc3)[nH]c12`, the inhibition in assay [1] was 0.21%; in assay [2], -0.52%; in assay [3], -1.72%.

Take `CCC(CC)n1cc2c(ccc3nc(N)nc(N)c32)n1`: the inhibition in assay [1] was -1.92%; in assay [2], -0.91%; in assay [3] it was -4.05%.

Take `c1ccc(COc2ccc(Nc3ncnc4cnc(-c5ccc(CNc6cccnc6)o5)cc34)cc2)cc1`: the inhibition came to 3.94% in assay [1], 3.46% in assay [2] and 0.83% in assay [3].

Regarding `CC(CCc1ccc(OCc2ccccc2)cc1)NCC(O)c1ccccc1` (stereo not drawn), the inhibition was -1.32% in assay [1], 0.43% in assay [2] and -0.69% in assay [3].

On to `COc1cccc(CNc2noc(-c3c(-c4ccccc4)noc3C)n2)c1OC`, for which the results for the inhibition in assay [1], in assay [2] and in assay [3] were 3.64%, 3.83% and 2.76%, respectively.

As to `CCCCC(=O)NC(c1cccs1)c1cc(Cl)c2cccnc2c1O` (stereo not drawn), the inhibition in assay [1] is 8.63%; in assay [2], 8.32%; in assay [3], 5.17%.

On to `Nc1cc(C(F)(F)F)ccc1Cl`, for which the inhibition in assay [1] is -1.56%; in assay [2], -2.13%; in assay [3], -2.26%.

`O=C(NCCCCN1CCC(c2c[nH]c3ccccc23)CC1)c1ccc(-c2ccc(C(F)(F)F)cc2)cc1`: the inhibition was 0.97% in assay [1], 0.63% in assay [2] and -0.72% in assay [3].

For the compound `COc1ccc(N2CCN(CCCCNC(=O)c3ccc(NC(=O)c4ccc(Cl)c(Cl)c4)cc3)CC2)c(OC)c1`, the inhibition in assay [1] worked out at 2.23%; in assay [2] it was 1.72%; in assay [3], 1.65%.

Consider `COc1ccc2c(OC)c(CNCCCCCCNCc3ccc4cc(OC)ccc4c3OC)ccc2c1`, for which the inhibition in assay [1] came out at 106%; in assay [2] it was 107%; in assay [3], 107%.

With `Cc1cc(NCCC(=O)Nc2ccccc2)nc(NCC2CCCCC2)n1`, the results for the inhibition in assay [1], in assay [2] and in assay [3] were 5.97%, 3.39% and 3.6%, respectively.

For the compound `O=[N+]([O-])c1cccc(CNCC2CCN(Cc3ccc(-c4ccccc4)cc3)CC2)c1`, the inhibition in assay [1] came to 3.06%; in assay [2] it was 2.39%; in assay [3], 0.56%.

In the case of `COc1cc2nc(N3CCC(CNC(=O)c4ccc(-c5ccc(-c6noc(C)n6)cc5)cc4)CC3)nc(N)c2cc1OC`, the inhibition in assay [1] worked out at 64.1%; in assay [2], 45.5%; in assay [3], 41.6%.

For `CCCCCOc1c(CCC)cc(Cc2cnc(N)nc2N)cc1CCC`, the inhibition is 14.7% in assay [1], 12.3% in assay [2] and 4.12% in assay [3].

Consider `N#Cc1cccc(NC(=O)Nc2cccc(-c3cccc(-c4nc5cc(F)ccc5[nH]4)c3)c2)c1`, for which the inhibition in assay [1] was determined as 9.7%; in assay [2] it was 7.87%; in assay [3] it was 8.96%.

Turning to `CC(C)(C)OC(=O)N1CCC(C2CCN(C(=O)OC(C)(C)C)CC2)CC1`, the inhibition in assay [1] was -2.91%; in assay [2], -1.6%; in assay [3], -1.48%.

With `Brc1ccc(Nc2nc(NCc3ccccc3)c3ccccc3n2)cc1`, the inhibition in assay [1] was 22.6%; in assay [2], 16.5%; in assay [3], 6.03%.

For `CCNc1cc(C(=O)N[C@@H](Cc2ccccc2)[C@H](O)CNCCc2cccc3ccccc23)cc(N2CCCC2=O)c1`, the inhibition in assay [1] is -0.63%; in assay [2], -0.02%; in assay [3], -1.96%.

For `Cc1[nH]c(C)c(-c2ccc(-c3ccccc3)nc2)c(=O)c1Br`, the inhibition was -0.2% in assay [1], 0.36% in assay [2] and 0.2% in assay [3].

On to `O=C(C=Cc1ccc(Cl)c(Cl)c1)NCCCCCN1CCC(CCNC(=O)/C=C/c2ccccc2)CC1`, for which the inhibition in assay [1] amounted to 0.55%; in assay [2], 0.26%; in assay [3], 3.1%.

Take `O=C(NCc1cccc(F)c1)Nc1ccc(-c2cccc(-c3nc4ccccc4[nH]3)c2)cc1`: the inhibition in assay [1] is 2.57%; in assay [2], 4.32%; in assay [3], -0.32%.

For `COc1ccc2nccc([C@@H](O)CN3CCC(NC(=O)c4ccc(Cl)c(OC)c4)CC3)c2c1`, the inhibition was 4.62% in assay [1], 7.71% in assay [2] and 0.22% in assay [3].

For `Cc1cccc2nc(-c3cccc(-c4cccc(NC(=O)COc5ccccc5C(N)=O)c4)c3)[nH]c12`, the inhibition in assay [1] was -0.32%; in assay [2] it was 3.3%; in assay [3], 2.14%.

In the case of `CCC[C@@H]([C@@H](CC(C)C)C(=O)N[C@H](C(=O)Nc1nccs1)C(C)(C)SCCNC(=O)OCC)N(O)C=O`, the inhibition in assay [1] was 2.68%; in assay [2] it was 4.73%; in assay [3], 3.58%.

`CN(C)CCNCc1nc(-c2ccc3c(Nc4ccc(Oc5ccccc5)cc4)ccnc3c2)cs1`: the inhibition was -2.05% in assay [1], 1.8% in assay [2] and 5.9% in assay [3].

In the case of `CCCN1CCN(CC(O)CNC(=O)Nc2ccc(Cl)cc2)CC1` (stereo not drawn), the inhibition in assay [1] is 2.81%; in assay [2], 0.64%; in assay [3] it was 4.07%.

`COc1ccc(N2C(=O)c3c(c4ccccc4n3C)C2c2ccccc2O)cc1` (stereo not drawn): the inhibition in assay [1] amounted to 6.27%; in assay [2], 4.4%; in assay [3] it was 5.53%.

Regarding `COC(=O)c1cc(OC)c(OC)cc1NC(=O)NC12CC3CC(CC(C3)C1)C2`, the inhibition in assay [1] is 4.1%; in assay [2], 2.13%; in assay [3] it was 1.18%.

Turning to `O=C(NCc1ccc(Cl)cc1)c1ccc(CN2CCCN(CC3CCCCC3)CC2)cc1`, the inhibition was 4.46% in assay [1], 5.73% in assay [2] and 5.25% in assay [3].

For the compound `CCCCN1CCCC[C@H]1[C@@H](O)c1ccnc2ccc(OCC)cc12`, the values for the inhibition in assay [1], in assay [2] and in assay [3] were 2.63%, 3.12% and 3.68%, respectively.

`C=CCn1c(=N)n(CC(O)c2ccc(Cl)c(Cl)c2)c2ccccc21` (stereo not drawn): the inhibition in assay [1] came out at 2.79%; in assay [2] it was 3.84%; in assay [3], 0.9%.

On to `COc1ccc2ncc(F)c(CCN3CC[C@@H](CNCc4ccc5c(c4C)OCCO5)C3)c2n1`, for which the values for the inhibition in assay [1], in assay [2] and in assay [3] were 27.8%, 35.3% and 52.1%, respectively.

For the compound `O=C(Nc1ccc(-c2nc3ccccc3[nH]2)cc1)C1CCN(Cc2ccccc2)CC1`, the inhibition was determined as 16.2% in assay [1], 23.4% in assay [2] and 12.6% in assay [3].

On to `COc1cc(Cc2cnc(N)nc2N)cc(OCCCCCCN2C(=O)c3ccccc3C2=O)c1OC`, for which the inhibition in assay [1] was 7.29%; in assay [2] it was 4.53%; in assay [3], 5.48%.
